Screens deposited in PubChem by National Center for Advancing Translational Sciences (NCATS).
A selection: hits, their analogues and other compounds. The true share with any hit is near 2.2%.
FUS yeast rescue: FUS proteinopathy suppression in yeast. S. cerevisiae FUS-expressing, growth rescue, OD600, 24 h. Potency, µM (titrated, usually from 76.6 µM), most hits filed as activators. hit rate 0.24% among 390,000. AID 1347120;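 also: plate controls were DMSO vehicle for no effect and reference control for full effect; nearly all actives have a fitted effect of over 55% in size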
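Absorbance at 600 nm, taken 24hr after compound addition, measured rescue of FUS-yeast growth at 30C. Induction used 2% galactose with seeding at OD 0.005. Controls: CP55940 from 92uM final, DMSO only.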
TDP43 rescue: inhibitors of TDP-43 toxicity in yeast. TDP-43 expressing yeast growth rescue, BacTiter-Glo, 24 h. Potency, µM (titrated, usually from 46.1 µM), for inactives: at the highest dose growth rescue (activation), hits mostly activators. hit rate 1.8% among 410,000. AID 652104; also: % of control where 0% means no effect; nearly all actives have a fitted effect of over 50% in size
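Readout is BacTiter-Glo luminescence of cell growth, so inhibitors register as activators. TDP-43-expressing yeast at OD600=0.02 in galactose medium, after raffinose pregrowth to mid-log, were incubated with compound for 24 hr at 30 deg C.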
Mito fusion act: blocks mitochondrial division or promotes mitochondrial fusion | Potency, µM (doses to about 46.1 µM), without a hit: at the top dose growth rescue (activation), most hits filed as activators | S. cerevisiae fusion-defective mutant growth rescue, CellTiterGlo 48 h | AID 485298 | hit rate 0.23% among 320,000; also: % of control where 0% means no effect; nearly all actives have a fitted effect of over 45% in size
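Yeast fusion mutant, YPEG (non-fermentable carbon), compound, 48 h at 37C non-permissive; CellTiterGlo added, 10 min RT, luminescence read. Rescued growth = division inhibition.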
aSyn rescue: rescues yeast growth from alpha-synuclein toxicity; Yeast expressing alpha-synuclein, growth rescue, BacTiter-Glo, 24 h; Potency, µM (highest dose often 46.1 µM), without a hit: at the highest dose growth rescue (activation), hits mostly activators; hit rate 0.14% among 370,000; also: % of control where 0% means no effect; nearly all actives have a fitted effect of over 65% in size
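Galactose-induced alpha-syn yeast (OD600=0.02, raffinose-pregrown) + pinned cpd, 24 hr, 30 deg C; growth by BacTiter-Glo luminescence. Growth restoration scores as activation.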
Abeta yeast res: compounds reversing amyloid beta toxicity in yeast | yeast expressing A-beta42, growth rescue, OD600, 48 h; response scale: 0% DMSO, 100% iron-clioquinol control | Potency, µM (doses to about 46.1 µM), actives largely listed as activators | hit rate 0.063% among 410,000 | AID 1347071; also: nearly all actives have a fitted effect of over 55% in size
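Yeast growth medium received pinned compounds, then yeast cells expressing toxic A-beta were added; plates incubated at 30 C for 48 hr. Growth read as absorbance at 600 nm, normalized to DMSO and equimolar FeCl3 plus clioquinol controls.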
The depositor's hits bear a star; i = inactive; ? = inconclusive; / = no result shown; ! = a repeat was not active; [ ] = dose if it differs, or a comment. Calls follow the shape of the dose curve; as a rule, active = well fitted curve in the direction sought with a large enough effect; inconclusive = small, poorly fitted or top-dose-only effect, or another doubt; inactive = no such curve, though single readings can be large; an effect the other way counts as inactive or inconclusive. Potency is read from the fitted curve at half-maximal effect.

SMILES	FUS yeast rescue	TDP43 rescue	Mito fusion act	aSyn rescue	Abeta yeast res
N#CC1=C(N)CCC1	/	/	/	-0.9%	/
O=C(NCc1ccc(C(F)(F)F)cc1)c1ccc(-c2cccnc2)c2ccoc12	?	12.6µM*	/	-4.8%	i
COc1ccc(OC(F)(F)F)cc1CC1(C)C(=O)Nc2ccc(-c3ccsc3)cc21 (stereo not drawn)	i	14.1µM*	/	-36.8%	i
S=C(NCc1ccccc1)NCc1ccc(CNC(=S)NCc2ccccc2)cc1	i	7.6%	-4.5%	-2.7%	i
COc1ccc(NC(=O)c2ccc(-c3ccccc3C(F)(F)F)o2)cc1	i	12.6µM*	?	-13.0%	i
Cc1c(F)cccc1NS(=O)(=O)c1cccs1	i	6.8%	/	/	i
Cc1ccc(Cc2c(-c3cccc(Cl)c3)nc3ccc(C)cn23)cc1	i	28.2µM*	/	6.1%	i
COc1ccccc1CNc1ncnc2c1cnn2-c1ccccc1	i	15.8µM*	13.6%	-0.4%	i
COc1ccc(Nc2nc(-c3sc(C)nc3C)cs2)c(OC)c1	i	15.8µM*	-3.6%	-13.7%	i
O=C(/C=C\c1ccccc1)NC1CC(=O)N(c2ccccc2)C1 (stereo not drawn)	i	1.0%	/	/	i
C[C@@H]1CN([C@H](C)CO)C(=O)c2cc(/C=C/c3ccccc3)cnc2O[C@H]1CN(C)C(=O)NC1CCCCC1	i	12.0%	/	2.3%	i
CCNC(=S)Nc1ccc(N2CCCCC2)cc1	i	2.8%	4.5%	-11.2%	i
O=C(c1cccs1)n1cc(C(=S)N2CCOCC2)c2ccccc21	i	20µM*	10.6%	/	i
COc1ccc(OCC(=O)NCc2ccc3c(c2)CCN3C(=O)c2ccccc2)cc1	i	25.1µM*	/	/	i
Cc1ccc(-c2csc3ncnc(Cl)c23)cc1	i	15.8µM*	-10.9%	2.8%	i
Cc1cc(Br)c2c(c1)/C(=C/C(=O)c1cccs1)C(=O)N2	i	-20.5%[9.22 µM]	-0.4%	9.6%	i
NC(=S)Nc1cccc2cc3ccccc3cc12	i	?	0.5%	-24.4%	i
COc1ccc(C2Nc3ccccc3C(=O)N2c2cccc3ccccc23)cc1COc1c(C)cccc1C (stereo not drawn)	/	/	/	3.6%	/
COc1cccc(C(=O)NCCSCc2ccccc2Cl)c1	?	?	3.7%	0.1%	i
C[C@H]1CN([C@@H](C)CO)S(=O)(=O)c2ccc(/C=C/c3ccccc3)cc2O[C@H]1CN(C)C(=O)NC1CCCCC1	11.2µM*	17.7%	/	7.2%	i
Cn1cnc(S(=O)(=O)N2CCC(C(=O)Nc3ccc(Cl)c(C(F)(F)F)c3)CC2)c1	i	23.4%	/	/	i
CNC(=O)c1c(NC(=O)c2ccc(N3C(=O)CCC3=O)cc2)sc2c1CCC(C)C2 (stereo not drawn)	/	31.6µM*	/	1.0%	i
NS(=O)(=O)c1ccc(S(=O)(=O)c2ccccc2)nc1	i	-1.7%	/	-1.1%	i
CC(=O)C1=CCC(c2ccc(Cl)cc2)N(S(=O)(=O)c2ccc(C)cc2)C1 (stereo not drawn)	?	35.5µM*!	/	?	i
COc1ccc(/C(O)=C/C(=O)C(=O)Nc2c(C)n(C)n(-c3ccccc3)c2=O)cc1	28.2µM*	0.0%	-4.1%	0.2%	i
SMILES	FUS yeast rescue	TDP43 rescue	Mito fusion act	aSyn rescue	Abeta yeast res
CCn1nnc2c(N3CCCC3)ncnc21	/	/	/	-3.0%	/
Fc1ccc(COc2ccc(C(=S)N3CCCC3)cc2)cc1	i	12.6µM*	-12.6%	-16.2%	?
CN(C)c1ccc(NC(=O)CSc2nc3ccccc3c(=O)n2C2CCCCC2)cc1	?	19.4%	1.0%	7.5%	i
Cc1cc(C(=O)C(=O)Nc2nncs2)c(C)n1-c1ccc(Cl)cc1	i	11.2µM*	/	/	i
Cc1cccc2sc(N(Cc3cccnc3)C(=O)Cc3ccccc3)nc12	i	12.6µM*	/	/	i
COc1ccc(N2CCN(C(=O)c3cc4c(-c5cccc(OC)c5)nn(C)c4s3)CC2)cc1	?	15.8µM*	-5.5%	0.3%	i
CC(C)c1ccc2oc(-c3cc(N)ccc3O)nc2c1	i	20µM*	-17.0%	-10.7%	i
Cc1cccc(N(C)c2nc3ccc(C)cc3n3nnnc23)c1	i	6.4%	/	/	i
CCCCOC(=O)c1ccc(NC(=O)c2ccc3c(c2)CCCN3S(C)(=O)=O)cc1	i	9.9%	/	/	i
COc1cc(-c2ccc3c(=O)c4ccccc4n(C)c3c2)cc(OC)c1OC	?	-52.3%	-1.2%	-23.2%	i
CCCCOC(=O)c1ccc(N)cc1	i	?	11.2µM*	0.3%	i
COc1ccccc1CNc1ncnc2c1cnn2-c1ccc(C)cc1	i	35.5µM*	/	/	i
COc1cccc(C(=O)N2CCN(CCc3ccncc3)CC2)c1	i	-5.3%	/	/	i
Nc1ccc(/C=C/c2ccnc3ccccc23)cc1	/	/	/	-0.6%	/
COc1ccc(-n2ncc3c(NCC(C)C)ncnc32)cc1	i	11.2µM*	20.9%	1.1%	i
CC(C)(C)Nc1nc(Cl)nc(Nc2ccccc2)n1	i	28.2µM*	-1.2%	0.5%	i
Cc1oc2c(c1C(=O)c1ccccc1)C(=O)C(=O)c1ccccc1-2	i	15.8µM*	-10.6%	21.3%	i
CC(=O)Nc1ccc(NC(=O)C2Cc3c(-c4ccc5c(c4)OCO5)ccnc3O2)cc1 (stereo not drawn)	i	6.6%	/	-6.3%	i
CCn1c(=O)c(-c2ccccc2)c(O)c2ccccc21	i	?	2.8%	-7.9%	i
CCCCNC(=O)C[C@H]1C[C@@]2(C(=O)OC)C(=C[C@H](C(C)(C)C)O[C@@H]2C)N(Cc2ccco2)C1=O	i	/	/	/	/
COc1ccc(CCNc2ncnc3onc(C)c23)c(OC)c1	i	17.2%	/	/	i
COC(=O)c1ccc(-n2c(C)cc(C(=O)CCl)c2C)cc1	i	?	-5.3%	-22.6%	i
CC1=C(C(=O)OCc2ccccc2)C(/C=C/c2ccccc2)NC(=S)N1 (stereo not drawn)	?	?	15.8µM*	21.3%	i
CC(=O)c1ccc(N2CCN(c3ncnc4onc(C)c34)CC2)cc1	i	22.9%	/	-1.8%	i
COc1ccc(N2CC(NC(=O)C(c3ccccc3)c3ccccc3)CC2=O)cc1 (stereo not drawn)	i	-19.0%	/	/	i
COc1cc(C#Cc2c(-c3cncn3C)n(C)c3ccc(-c4cnc(OC)nc4)cc23)cc(OC)c1	i	11.2µM*	?	14.1%	i
COc1ccc(C(O)c2nc(-c3cccc(F)c3)cs2)cc1 (stereo not drawn)	i	14.1µM*	/	?	i
